Bioassay records: PubChem, National Center for Advancing Translational Sciences (NCATS)
The list is not random: actives were taken first. Their share in the collection is about 7.4%.
NIH3T3 tox: cytotoxic compounds in NIH 3T3 cells; NIH 3T3 viability, CellTiter-Glo ATP luminescence, 48-72 h; Potency, µM (series often up to 96.7 µM), usual class: inhibitors; hit rate 4.3% among 94,000; AID 1345082; further: nearly all actives have a fitted effect of over 55% in size
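Cytotoxicity was measured by CellTiter-Glo ATP luminescence after 48 or 72 h compound exposure at 37 °C. Mouse NIH 3T3 fibroblasts were seeded at 400 cells/well and dosed by 23 nL pin transfer.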
Luciferase inh: Photinus pyralis luciferase inhibition; AID 1347043; Potency, µM (titrated, usually from 115 µM), hits mostly inhibitors; purified P. pyralis luciferase, luminescence, biochemical; hit rate 2.5% among 76,000; further: nearly all actives have a fitted effect of over 65% in size
Target sequence (P08659 whole entry, looked up): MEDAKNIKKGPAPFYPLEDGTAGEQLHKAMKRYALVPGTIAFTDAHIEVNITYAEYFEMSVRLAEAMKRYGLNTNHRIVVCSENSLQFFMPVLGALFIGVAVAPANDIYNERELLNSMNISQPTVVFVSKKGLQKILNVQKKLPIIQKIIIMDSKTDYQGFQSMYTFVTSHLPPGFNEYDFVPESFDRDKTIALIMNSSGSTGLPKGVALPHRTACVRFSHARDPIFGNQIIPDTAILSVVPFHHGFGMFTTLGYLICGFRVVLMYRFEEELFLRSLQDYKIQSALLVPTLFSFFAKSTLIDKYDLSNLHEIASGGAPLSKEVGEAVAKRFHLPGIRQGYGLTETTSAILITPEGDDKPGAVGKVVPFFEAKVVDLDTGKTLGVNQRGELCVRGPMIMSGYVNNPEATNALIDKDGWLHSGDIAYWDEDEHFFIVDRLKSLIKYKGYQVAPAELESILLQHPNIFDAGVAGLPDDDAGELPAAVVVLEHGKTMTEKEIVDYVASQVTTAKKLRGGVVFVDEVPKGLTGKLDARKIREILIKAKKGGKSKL
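Luminescence read by CCD imaging after purified firefly luciferase (10nM final) was added to substrate buffer holding 10uM D-luciferin and 10uM ATP, pH 7.5, pre-dosed with compound.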
HEK cytotox: kills HEK 293 cells; HEK 293 viability, ATP luminescence (CellTiter-Glo), 48-72 h; Potency, µM (top dose mostly 115 µM), hits mostly inhibitors; hit rate 6.6% among 94,000; AID 1345083; further: nearly all actives have a fitted effect of over 60% in size
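250 HEK 293 cells/well; compound by pintool; incubated 48 or 72 hr at 37 degree Celsius; CellTiter-Glo added, 10 min RT, luminescence imaged.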
HEK293 viab: counter-screen for SNCA expression inhibitors: cell viability; HEK-293-SNCA-luc viability, GF-AFC fluorescence, 24 h; Potency, µM (highest dose often 57.1 µM), most hits filed as cytotoxic; hit rate 0.12% among 150,000; further: nearly all actives have a fitted effect of over 30% in size
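Cytotoxicity counterscreen: after 24 h compound treatment of genome-edited SNCA-luciferase HEK-293 cells, live-cell protease substrate GF-AFC read by fluorescence after 30 min; activity scaled between DMSO (0%) and medium-only (-100%), curves Hill-fitted.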
hNpr1 antagonist: human Npr1 receptor antagonism | P16066 | HEK293 hNpr1 GloSensor cGMP, ANP-stimulated luminescence | Potency, µM (titrated, usually from 46.3 µM), usual class: inhibitors | hit rate 1.6% among 76,000 | AID 1347048; calls by dose curve; further: nearly all actives have a fitted effect of over 60% in size
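HEK293 cells stably expressing human Npr1 and cGMP GloSensor pGS-40F, loaded 2 h with 2% GloSensor reagent, given compound 30 min at room temperature. Luminescence read before and 20 min after 0.1 nM hNppA.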
SNCA expr inh: reduces expression of the alpha-synuclein gene; HEK-293 SNCA-luciferase knock-in, luminescence, 24 h; AID 1671194; hit rate 0.17% among 140,000; Potency, µM (highest dose often 57.2 µM), hits mostly inhibitors; further: nearly all actives have a fitted effect of over 45% in size
Numbers stand for hits; - = inactive; ? = inconclusive; . = no result given; [ ] = dose if it differs, or a comment. Unless noted, the call rests on the fitted dose curve; in most records, active means well fitted curve in the direction sought with a large enough effect; inconclusive means small, poorly fitted or top-dose-only effect, or another doubt; inactive means no such curve, though single readings can be large; an effect the other way counts as inactive or inconclusive.

SMILES	NIH3T3 tox	Luciferase inh	HEK cytotox	HEK293 viab	hNpr1 antagonist	SNCA expr inh
CC1=C[C@@H](CNS(C)(=O)=O)[C@H](C(C)C)C[C@H]1Cc1nc2ccc(F)cc2[nH]1	?	-	89µM	?	?	?
COCCN1CCNc2nc(COc3cccc(F)c3)n(Cc3ccccc3)c2C1=O	?	-	?	-	-	-
Cc1cc2c(-c3ccc(CO)cc3)nc(-c3c(C)noc3C)cc2[nH]1	10µM	-	?	-	-	-
COc1ccccc1-c1ccc2ncc(Nc3cccc(O)c3)n2n1	?	?	?	-	-	-
Cc1ccc(-n2nc(C)c([C@@H]3C=C[C@@H](NS(=O)(=O)c4cccs4)C3)c2C)cc1Cl	35.5µM	?	44.7µM	?	?	-
CNC(=O)c1cc(C2CC2)nc2c1c(C1CCN([S+](=O)([O-])c3ccc(NC(C)=O)cc3)CC1)nn2C	-	.	?	.	.	.
Cc1cc(-c2cnc3[nH]cc(CC(=O)NCc4cccnc4)c3c2)ccn1	?	-	?	-	-	-
CC(C)NS(=O)(=O)c1ccc2c(c1)nc(-c1cc(C(C)(C)C)[nH]n1)n2C(C)C	?	-	45µM	-	-	-
Cc1cc(Cl)c2oc(C(=O)N(Cc3c(C)nn(C)c3C)C3CC3)c(C)c2c1	?	28µM	?	?	7.9µM	-
CC(C)CNC(=O)c1cn2cc(-c3cccc(C(F)(F)F)c3)sc2n1	?	.	?	-	.	-
CC(C)OC(C)C(=O)N1CCc2onc(-c3ccc(C(F)(F)F)cc3)c2C1 (stereo not given)	?	-	28µM	-	-	-
CC(C)N[C@H]1C[C@@H](Cc2cc(COc3ccccc3)on2)C1(C)C	50.1µM	-	63.1µM	-	-	-
O=C(Nc1cccc(C(F)(F)F)c1)N[C@H]1[C@H](O)[C@@H](N2CCC(Cc3ccccc3)CC2)[C@@H]2OC[C@H]1O2	35µM	-	?	-	-	?
CC(=O)NC1CC2(CCN(C(=O)C3CCN(C)CC3)CC2)c2ccccc21 (stereo not given)	35.5µM	.	44.7µM	-	.	-
O=C(NC1CCCCC1)N1Cc2[nH]cnc2C[C@H]1c1nc(-c2ccc(Cl)cc2)no1	-	?	-	-	-	?
Cn1ncc2c(C(=O)NCc3cccnc3)cc(-c3ccc(Cl)nc3)nc21	22.4µM	.	?	-	.	-
O=C(Cc1ccc(F)cc1)N1CCN(C(=O)c2nc3cccnc3n(C3CCCC3)c2=O)CC1	?	.	-	-	.	-
Cc1cc(-c2cc3c(cn2)CN(Cc2ccc(F)c(F)c2)CCN3)ccn1	?	39.8µM	70.8µM	-	-	-
COc1ccc(-c2cc(N3CCCN(C(=O)Cc4ccc(Cl)cc4)CC3)n[nH]2)cc1	?	-	45µM	-	-	-
Cc1ccnc(NS(=O)(=O)c2ccc(NC(=O)Nc3ccc(S(=O)(=O)Nc4nccc(C)n4)cc3)cc2)n1	.	.	.	?	.	0.857µM
CN1CCCCCC(O)c2cc(C(=O)NC3CCN(Cc4ccccc4)CC3)ccc21 (stereo not given)	?	-	11µM	?	?	-
CCCc1noc(-c2cccn3c(CNC(=O)c4ccc(C(C)(C)C)cc4)nnc23)n1	40µM	-	?	-	-	-
O=C(NCCc1ccc(Cl)cc1)C1CCN(Cc2ccccc2-c2cccnc2)CC1	?	.	?	-[12.5 µM]	.	-
Cc1ccc(-c2cc(N3CCCN(C(=O)c4ccccc4C)CC3)n[nH]2)cc1C	40µM	-	32µM	-	?	-
COc1ccccc1-n1c(=O)c(C(=O)N2CCN(C(=O)Cc3ccccn3)CC2)nc2cccnc21	-	.	-	-	.	-
SMILES	NIH3T3 tox	Luciferase inh	HEK cytotox	HEK293 viab	hNpr1 antagonist	SNCA expr inh
O=C(NCC(F)F)C1CCN(Cc2ccccc2-c2cccnc2)CC1	-	.	-	-	.	-
Cc1ccc(NC(=O)Nc2cccc(C)n2)cc1	.	.	.	-	.	-
O=C(N1CCOc2ccc(CN3CCc4ccccc4C3)cc2C1)C1(c2ccccc2)CC1	?	-	45µM	-	?	-
CCCNC(=O)N1CCC(c2ncc(C)n2Cc2ccc(F)cc2)C1 (stereo not given)	-	.	-	-	.	-
COc1ccc(CC(=O)NC2CCCN(c3cc(-c4ccc(F)cc4)[nH]n3)C2)cc1 (stereo not given)	-	-	-	-	-	-
O=C(Nc1cccc(C(F)(F)F)c1)N[C@H]1CO[C@H]2[C@@H]1OC[C@@H]2n1cc(CC2CCCCC2)nn1	?	-	40µM	-	?	-
C[C@]12CC[C@H](O)CC1=CCN(Cc1cccc(OC(F)(F)F)c1)C2	-	.	?	.	.	.
COc1ccc(-c2cc(N3CCC(NC(=O)COc4cccc(C)c4)CC3)n[nH]2)cc1	40µM	-	?	-	?	-
Cn1ccc2c(C(=O)NCc3cccnc3)nc(-c3ccccc3C(F)(F)F)cc21	45µM	-	71µM	-	-	-
O=C(Nc1ncc(-c2cccc(F)c2)c2c1OCC2)c1ccncc1	?	-	-	-	-	-
COc1cccc(CC(=O)N2CCC3(CC2)C(OC)C(=O)N3CC2CC2)c1 (stereo not given)	-	.	-	-	.	-
O=C(Nc1ccccc1)Nc1ccc([C@H]2OCC(=O)N(Cc3ccccc3)[C@@H]2CO)cc1	89.1µM	?	70.8µM	-	-	-
COc1ccc2c(c1)CN(CC1CC1)C(=O)CCN2CC(O)C(F)(F)F (stereo not given)	?	.	-	.	.	.
CNC(=O)c1cc(C)nc2onc(C3CCCN(C(=O)c4ccc(Cl)cc4)C3)c12 (stereo not given)	-	.	?	.	.	.
Cc1nnc2ccc(N3CCCC(NC(=O)C4CCCC4)C3)nn12 (stereo not given)	-	.	?	.	.	.
CCc1ccc(CN2CCCCC23Cc2ccccc2CNC3=O)cc1 (stereo not given)	?	.	?	-	.	-
O=C1CCCCC(C(=O)N2CCN(c3ccccn3)CC2)N1 (stereo not given)	-	.	-	-	.	-
CCN1C(=O)CCN(Cc2cn(C)c3ccccc23)CC12CCOCC2	?	.	79µM	-	.	-
CSc1ccc(NC(=O)c2cc3c(s2)CN(C2CC2)C3)cc1	?	?	?	-	11µM	-
COc1ccc(-c2cc(N3CCCC(NC(=O)c4ccc(Br)o4)C3)n[nH]2)cc1 (stereo not given)	?	32µM	?	?	-	-
OCC1(CCCc2ccccc2)CCN(Cc2ccc(-n3cccn3)cc2)CC1	39.8µM	-	?	-	?	?
COc1ccc(CCC(=O)N2CCC(Cc3nc(C4CCOCC4)no3)CC2)cc1	-	-	?	-	-	-
CCCc1noc(-c2cccn3c(CNC(=O)c4ccc(OC)cc4)nnc23)n1	-	-	-	-	-	-
CCOC(=O)CNC(=O)N1CCC2(CC1)N(Cc1ccccc1)C(=O)CS2(=O)=O	-	.	-	-	.	-
